# In PubChem BioAssay (NCI):
# Compounds without any hit were thinned out: in the full panel of roughly 83,000, 20% have a hit.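 Method: cells in 96-well plates; compound added at one concentration; 48 h incubation; percent growth measured; values under 10 scored active.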 Unmarked numbers belong to inactive results. Active and inactive are the calls of the source.
# Test system: LOX IMVI melanoma
# Assay: NCI-60 one-dose screen, 48 h (100 = growth as untreated, 0 = no growth, -100 = all killed)
# Details: 10 µM unless noted
# Protocol: Growth inhibition of the LOX IMVI human tumor cell line is measured as a screen for anti-cancer activity. Cells are grown in 96 well plates and exposed to the test compound for 48 hours. Compounds are tested at a single concentration, which is 10^-5 M for most compounds. The reported endpoint is percent growth (GI% or GIPRCNT), where numbers from 0 - 100% represent growth inhibition, and numbers from -100% - 0 represent cell death. For example, a value of 40 represents 60% growth inhibition. A value of 0 means no net growth occurred over the course of the experiment. A value of -40 indicates 40% of cells at the beginning of the experiment died by the end of the experiment. A value of -100 means all cells are dead at the end of the experiment.
# NCI-60 Human Tumor Cell Lines Screen was performed using the standard one-dose NCI protocol, which is described in more detail at https://dtp.cancer.gov/discovery_development/nci-60/default.htm.
# Compounds with GIPRCNT values below 10 were considered active. Activity score was based on GIPRCNT using the following formula: […]
# Score is 0 for GIPRCNT values of 100 or above, 50 for GIPRCNT values of 0, and 100 for GIPRCNT values of -100.
row,Structure (SMILES),growth
1,Nc1c(C(=O)c2ccccc2)sc2nc(-c3cccs3)cc(-c3cccs3)c12,51.5%
2,CN(C)C1CCN(C(=O)c2ccc(NC(=O)Nc3ccc(-c4nc(N5CCOCC5)nc(N5CCOCC5)n4)cc3)cc2)CC1,0.487% [2.5 µM] (active)
3,Cc1cc(N(CCNc2ccnc3cc(Cl)ccc23)Cc2cccs2)nc(Cl)n1,-74.4% (active)
4,Cc1[nH]n(C(N)=S)c(=O)c1N=Nc1ccc(S(=O)(=O)Nc2ccncn2)cc1,87.4%
5,CC1(COc2ccc3c(c2)ncn3-c2ccc3cccc(N4CCC(N)CC4)c3n2)COC1,-57.2% (active)
6,O=C1CCC(=O)CC1,101%
7,O=C(NOC[C@H](O)CO)c1ccc(F)c(F)c1Nc1ccc(I)cc1F,23.1%
8,Cc1cc2c3c(cccc3c1)C(=O)c1ccccc1-2,86.8%
9,Cc1oc2c(C(=O)N/N=C\c3ccc(O)cc3O)c[nH]c2c1C,-7.96% (active)
10,C=C1C(=O)O[C@H]2[C@H]1CC/C(Cn1cc(-c3cc(C)c(C)cc3C)nn1)=C\CC[C@@]1(C)O[C@@H]21,-95% (active)
11,CNC(=O)c1ccccc1Nc1nc(Nc2ccc3c(c2OC)CCC[C@H](N2CCN(CCO)CC2)C3)ncc1Cl,-89.6% (active)
12,Nc1cc(C(F)(F)F)c(-c2cc(N3CCOCC3)nc(N3CCOCC3)n2)cn1,-44.6% (active)
13,Cn1ccnc1C(=O)/C=C/c1ccc(CC(=O)Nc2ccc(Br)cc2)cc1,7.81% (active)
14,Cc1[nH]c(/C=C2\C(=O)Nc3ccc(F)cc32)c(C)c1C(=O)NC[C@H](O)CN1CCOCC1,9.27% (active)
15,CC(C)(C)c1ccc(Cn2cc(CSc3nc4ccccc4s3)nn2)cc1,103%
16,CC(=O)CC1CCCC1c1ccc2ccccc2c1 (stereo not given),97.8%
17,C=CC(=O)Nc1cc2c(Nc3ccc(F)c(Cl)c3)ncnc2cc1OCCCN1CCOCC1,-87% (active)
18,Cc1nc(-c2cn3c(n2)-c2ccc(-c4cnn(C(C)(C)C(N)=O)c4)cc2OCC3)n(C(C)C)n1,11.6%
19,COc1cc(Nc2ncc3c(n2)-c2ccc(Cl)cc2C(c2c(F)cccc2OC)=NC3)ccc1C(=O)O,35.9%
20,S=C(NCc1ccc2c(c1)OCO2)N1CCN(c2ncnc3c2oc2ccccc23)CC1,44.6%

row,Structure (SMILES),growth
1,Cn1c(=O)c(F)c(Nc2ccc(I)cc2F)c2c(=O)n(C[C@@H](O)CO)cnc21,15.3%
2,COc1cc2c(cc1OCCCCCCN1CCN(c3ncnc4ccccc34)CC1)N=CC1CCCN1C2=O (stereo not given),-51.1% (active)
3,Cc1ccccc1Nc1nc2nonc2nc1Nc1cccc(C)c1C,54%
4,CSc1nc2ncncc2[nH]1,97.5%
5,COc1cc(OC)c(C(=O)/C=C/c2cc3c(cc2OCc2ccccc2)OC(C)(C)CC3)cc1CC=C(C)C,38.9%
6,COc1cc(NCCN(CC(C)C)CC(C)C)c2ncc(C)cc2c1,15.5%
7,CCN1CCN(Cc2ccc(NC(=O)Nc3nc(-c4cc(OC)c(OC)c(OC)c4)cs3)cc2C(F)(F)F)CC1,-82.7% (active)
8,Cc1nc2cc(-c3nn(C(C)C)c4ncnc(N)c34)ccc2o1,-21.1% (active)
9,CC(=O)C1=C(C)NC(SCc2nnc(-c3ccc(C)cc3)o2)=NC1c1ccc(F)cc1 (stereo not given),93.2%
10,NC(=O)N1N=C(c2ccc(Cl)cc2)CC1c1cn(-c2ccccc2)nc1-c1ccc(Cl)cc1 (stereo not given),55.9%
11,COc1cc2ncnc(Nc3ccc(F)c(Cl)c3)c2cc1NC(=O)/C=C/CN1CCCCC1,-90.2% (active)
12,COc1c(OCCCN2CCOCC2)ccc2c3n(c(=NC(=O)c4cnc(N)nc4)nc12)CCN3,-41.9% (active)
13,O=C(Cn1ccc2ccccc21)Nc1ccc(-c2nc3ccccc3s2)cc1,91.3%
14,CS(=O)(=O)N1CCN(Cc2cc3nc(-c4cccc5[nH]ncc45)nc(N4CCOCC4)c3s2)CC1,15.5%
15,N[C@@H]1CCCN(c2c(/C=C3\SC(=O)NC3=O)cccc2-c2ccccc2)C1,72.6%
16,Cc1ccccc1N1C(c2ccccc2)=NNC12C=CC(=O)C=C2Cl (stereo not given),98.7%
17,COc1ccc(C(=O)N2c3ccccc3Sc3ccccc32)c(F)c1,40.3%
18,O=C1NC(=O)/C(=C/c2ccc3nccc(-c4ccncc4)c3c2)S1,-40.8% (active)
19,CC(C)=CCc1cc2c(cc1O)C1=C(C(=O)C3=C(C1=O)S(=O)(=O)CCN3)C(C=C(C)C)O2 (stereo not given),-65.8% (active)
20,CNC(=O)c1cc(Oc2cccc3nc(Nc4ccc(Cl)c(F)c4)ccc23)ccn1,59.6%
